# High-throughput results deposited in PubChem by Broad Institute.
# In the library only some 2.2% were active in any assay of this set; here they are far more common.
# EBV LMP1 NFkB – inhibitors of Epstein-Barr LMP1-induced NF-kappaB reporter; 350,000 compounds, 0.69% hits; LMP1-induced NF-kappaB luciferase reporter cells, luminescence; inhibition, % at 12.5 µM; AID 504558; in the data active = inhibition above about 41%; inconclusive = no clear call, values can overlap the other calls;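 also: 0% = neutral control wells and 100% = reference inhibitor control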
# EWS-Fli inh – blocks EWS/Fli oncoprotein-driven transcription | A673 NR0B1-luciferase reporter, viability-normalised | inhibition, % at 12.6 µM | AID 651661 | 350,000 compounds, 0.67% hits;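 active = mean inhibition of at least 50% after viability correction, with every replicate also passing that limit; inconclusive = mean reaches 50% but only one of two replicates passes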;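 also: firefly luciferase signal divided by Alamar Blue viability fluorescence both relative to DMSO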
# Shn3 3UTR inh – reduces Shn3 3'UTR luciferase signal in osteoblasts | 360,000 compounds, 0.52% hits | AID 588674 | Clone20 osteoblast Shn3 3'UTR firefly luciferase, 24 h | inhibition, % at 12.5 µM;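 active = mean inhibition of at least 75% with every replicate also reaching 75%; inconclusive = mean inhibition at least 75% but some replicate below; inactive = mean inhibition below 75%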;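 also: 0% = median of neutral control wells and 100% = pilot-screen positive control compound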
# MITF TRPM1 inh – inhibitors of MITF-driven TRPM1 promoter in melanoma cells | SK-MEL-5 TRPM1 promoter luciferase, 24 h | inhibition, % at 12.5 µM | 330,000 compounds, 0.83% hits | AID 488899;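 active = mean inhibition across replicates of 60% or more, whatever share of single replicates reaches that level; inconclusive = some that reach 60%, reason not given; inactive = mean inhibition across replicates below 60%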
# PAX8 reporter – inhibitors of PAX8 transcriptional activity in RMG-I cells; 360,000 compounds, 1.2% hits; inhibition, % at 12.6 µM; AID 652154; RMG-I TPO-luciferase reporter, SteadyGlo, 24 h;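 active = mean replicate inhibition at least 60% with every replicate also reaching 60%; inconclusive = only one of the two criteria is met; inactive = mean below 60% and not all replicates reaching 60%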;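 also: luciferase light reporting Pax8 driven TPO promoter activity; plate controls were median of neutral control wells for no effect and mitoxantrone controls for full effect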
# LGR2 antag – inhibitors of bursicon-induced Drosophila LGR2 receptor cAMP signaling | AID 720647 | 380,000 compounds, 0.35% hits | inhibition, % at 9.99 µM | HEK293 LGR2, CRE-luciferase, bursicon-stimulated, 4 h;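 active = drop in luminescence signal, shown as inhibition above about 50% in the replicate tests, limit read from the data, passing the limit was not always enough; inconclusive = probably only some replicates passing the limit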;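 also: agonist challenge used bursicon conditioned medium at about half maximal strength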
# Active calls of the source: *; ? = inconclusive; / = not tested or not shown; ! = not active in a repeat.
SMILES,EBV LMP1 NFkB,EWS-Fli inh,Shn3 3UTR inh,MITF TRPM1 inh,PAX8 reporter,LGR2 antag
C[C@H](CO)N1C[C@H](C)[C@H](CN(C)S(C)(=O)=O)Oc2ccc(NC(=O)Nc3cccc4ccccc34)cc2CC1=O,/,/,/,/,9,3
COc1ccc(NC(=O)N(C)C[C@@H]2Oc3ccc(NC(=O)CCC(F)(F)F)cc3CC(=O)N([C@@H](C)CO)C[C@H]2C)cc1,/,-7,/,/,0,0
Nc1ncnc2c(C3OC(CO)C(O)C3O)scc12 (stereo unspecified),71*,37,97*,83*,114*,98*
COc1ccc(C[C@@H]2OC3(C=CC(=O)C=C3)O[C@H]2Cc2ccc(OC)cc2)cc1,79*,/,94*,100*,/,/
CC(C)CCCCCCCCCCCCC(=O)NCC(=O)NC1C(C)OC(Nc2ncnc3nc[nH]c23)C(O)C1O (stereo unspecified),92*,23,92*,69*,106*,/
O=C(NNC(=O)C(c1ccccc1)c1ccccc1)c1ccccn1,26,-3,93*,50,51,6
Cc1ccc(S(=O)(=O)Nc2ccccc2C(=O)Nc2nc(-c3ccc(F)cc3)cs2)cc1,21,13,75,44,77*,33
COc1cc(NC(=O)c2ccccc2Cl)c2ncccc2c1,-11,58*,-7,31,27,-12
COC(=O)[C@H]1[C@H](CO)[C@H]2Cn3c(ccc(C4=CCCCC4)c3=O)[C@H]2N1CCC(F)(F)F,/,-4,/,/,/,-4
COCC(=O)Nc1ccc2c(c1)C(=O)N(C)C[C@H](OC)[C@H](C)CN(Cc1cc(F)ccc1F)[C@H](C)CO2,/,-5,/,/,12,1
CC(SCc1ccccc1)C(=O)Nc1ccccc1-c1ccccc1 (stereo unspecified),-2,75*,3,8,9,3
Cc1cccc2c(C(=O)O)cc(-c3cccnc3)nc12,4,2,-4,2,66*,14
Nc1cccc2nc3ccccc3cc12,-14,/,-59,85*,/,/
Oc1c(Cl)cc(Cl)cc1C1=NNC(c2ccc(Cl)cc2)C1 (stereo unspecified),49*,/,-56,-3,/,/
C[C@@H]1CN([C@H](C)CO)C(=O)c2cccc(NC(=O)c3ccc(-c4nccs4)cc3)c2O[C@H]1CN(C)Cc1ccc(C(F)(F)F)cc1,/,8,/,/,/,39
NC1=C(Cl)C(=O)c2ccccc2C1=O,2,-14,-2,95*,-3,-12
COc1ccc(Cl)cc1C(=O)Nc1nc2ccccc2[nH]1,18,72*,7,54,42,79*
CC(=O)Nc1ccc(OCCCNC(=O)c2c(-c3ccccc3)noc2C)cc1,58*,-3,22,10,4,-5
C[C@H]1CCCCO[C@H](CN(C)C(=O)C2CCCCC2)[C@@H](C)CN([C@@H](C)CO)C(=O)c2cc(NC(=O)Nc3ccc(F)cc3)ccc2O1,/,9,/,/,85*,1
Oc1ccc(N=Nc2ccccc2)o1,-1,-9,94*,9,8,-8
CCOc1ccc(NC(=O)COc2ccc(C(=O)NCCc3ccccc3)cc2)cc1,-5,-9,12,-5,73*,-1
CN1CCN(C(=O)C[C@@H]2CC[C@@H]3[C@H](COC[C@H](O)CN3Cc3cccc(Cl)c3)O2)CC1,/,3,/,/,-3,0
Cc1ccc(C(=O)c2ccccc2C(=O)OCC(=O)NCCc2ccc(Cl)cc2Cl)cc1,1,/,20,2,10,13
C[C@H]1CN([C@@H](C)CO)C(=O)c2cc(NC(=O)Cc3ccccc3)ccc2O[C@H]1CN(C)Cc1ccc(Cl)c(Cl)c1,/,7,/,/,/,5
COCCNC(=O)NC12CC3CC(CC(C3)C1)C2,4,-3,5,4,5,2
SMILES,EBV LMP1 NFkB,EWS-Fli inh,Shn3 3UTR inh,MITF TRPM1 inh,PAX8 reporter,LGR2 antag
CN(C)C(=O)C[C@@H]1C[C@H]2c3cc(NS(C)(=O)=O)ccc3O[C@H]2[C@@H](CO)O1,/,-6,/,/,-12,-6
Cc1ccc(S(=O)(=O)Nc2cccc3c2O[C@@H](CN(C)C(=O)Nc2ccc4c(c2)OCO4)[C@@H](C)CN([C@@H](C)CO)C3=O)cc1,/,0,/,/,/,-6
CC(=O)OCC(=O)[C@@]1(O)CC[C@H]2[C@@H]3CCC4=CC(=O)CC[C@]4(C)[C@H]3C(=O)C[C@@]21C,-2,-10,88*,-3,-12,-4
O=C(NCC(=O)c1ccccc1)OCc1ccc([N+](=O)[O-])cc1,68*,-20,1,-23,-18,-7
COc1cccc(-c2cnc3c(c2)C(=O)N([C@H](C)CO)C[C@H](C)[C@@H](CN(C)C(C)=O)O3)c1,/,-12,/,/,/,-3
Cc1ccc(S(=O)(=O)N(C)CC(=O)Nc2cccnc2)cc1,0,-4,3,7,16,1
CCOC(=O)c1c(NC(=O)C(=O)N/N=C/c2ccccc2OC)sc2c1CCCCC2,3,/,-8,-2,16,11
NC(=S)N/N=C/c1ccccc1,3,11,6,8,12,10
CCN1CCN(C2=C(NS(=O)(=O)c3ccccc3)C(=O)c3ccccc3C2=O)CC1,/,-7,2,67*,-6,-7
COCC1CCCCN1C(=O)c1cc(COc2ccc3ncccc3c2)on1 (stereo unspecified),16,13,89*,28,21,14
O=C(Nc1ccccc1)C1=C[C@H](c2ccc(C(F)(F)F)cc2)C[C@H](OCCCCO)O1,-8,-89,-39,-36,87*!,-15
O=C(Nc1c(Cl)cc2c(c1Cl)Cc1cc([N+](=O)[O-])ccc1-2)C(Cl)Cl,-30,0,95*,-15,13,/
C[C@H](CO)N1C[C@H](C)[C@H](CN(C)Cc2ccc(C(F)(F)F)cc2)Oc2ccc(NC(=O)Nc3cccc4ccccc34)cc2CC1=O,/,1,/,/,-10,13
C[C@@H]1CN([C@@H](C)CO)C(=O)c2cc(NC(=O)Nc3ccccc3)ccc2O[C@@H](C)CCCCO[C@@H]1CN(C)CC1CCCCC1,/,10,/,/,35,-1
COc1ccc(S(=O)(=O)Nc2ccc3c(c2)C(=O)N([C@H](C)CO)C[C@H](C)[C@H](CN(C)C(=O)NC2CCCCC2)OCCCC[C@H](C)O3)cc1,/,8,/,/,13,18
O=Cc1ccc(O)c2ncccc12,59*,/,70,63*,/,/
CCOC(=O)Cn1c(COc2ccccc2OC)[n+](C)c2ccccc21,/,2,13,/,-29,/
CCC(CC)CC1CN2CCc3cc(OC)c(OC)cc3C2CC1(O)CC (stereo unspecified),3,-6,85*,/,1,-6
Cc1ccc(S(=O)(=O)N(C)C[C@H]2OCCCC[C@H](C)Oc3ccc(NS(=O)(=O)c4ccc(F)cc4)cc3C(=O)N([C@@H](C)CO)C[C@@H]2C)cc1,/,26,/,/,72*,8
Cc1ccc(S(=O)(=O)Nc2ccc3c(c2)CC(=O)N([C@@H](C)CO)C[C@H](C)[C@@H](CN(C)C)O3)cc1,/,-3,/,/,-19,-2
